This is part of a sample that, as a whole, favours compounds with a hit. Of some 79,000 tested, about 15% had one in any assay. Unmarked numbers belong to inactive results. The source made the active and inactive calls. Rule as the data show it: active = growth inhibition above about 70%; inactive = the rest.
Legend:
[1] = NCI Yeast Anticancer Drug Screen. Data for the rad52 strain (AID 147);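 also: 0% = growth of vehicle-treated control cultures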; conditions: S. cerevisiae rad52 mutant growth inhibition, stronger effect = higher value
Outline: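 Inhibition of yeast growth, referenced to vehicle controls, was the measured output for a strain with defective DNA damage repair.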

[2] = NCI Yeast Anticancer Drug Screen. Data for the wt1 strain (AID 149);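 also: 0% = growth of vehicle-treated wt1 cultures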; conditions: S. cerevisiae wt1 strain (SPY 50644) growth inhibition, stronger effect = higher value
Outline: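 Using yeast strain wt1, compound-induced growth inhibition was determined against vehicle-treated cultures.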

[3] = NCI Yeast Anticancer Drug Screen. Data for the rad50EPP+ strain (AID 151);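 also: 0% = growth of vehicle-treated control cultures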; conditions: S. cerevisiae rad50 mutant strain, stronger effect = higher value
Outline: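 Genetically defined yeast (rad50EPP+, DNA damage repair alteration) is grown with compound, and inhibition of growth is expressed relative to vehicle-treated controls.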

[4] = NCI Yeast Anticancer Drug Screen. Data for the mgt1 strain (AID 153); conditions: S. cerevisiae mgt1 mutant growth inhibition, stronger effect = higher value
Outline: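 In the mgt1 strain, test compounds were added and growth inhibition was determined relative to vehicle-treated controls.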

[5] = NCI Yeast Anticancer Drug Screen. Data for the rad50 strain (AID 155);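 also: 0% = growth of vehicle-only cultures of the same strain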; conditions: S. cerevisiae rad50 strain growth inhibition, stronger effect = higher value
Outline: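 Relative growth inhibition (compound vs vehicle) was measured in yeast with a defined repair-gene alteration.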

[6] = NCI Yeast Anticancer Drug Screen. Data for the mec2-1 strain (AID 157); conditions: S. cerevisiae mec2-1 strain, stronger effect = higher value
Outline: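 Each compound was tested on mec2-1 yeast, a strain altered in DNA damage repair or cell cycle control. Growth inhibition is reported relative to vehicle.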

[7] = NCI Yeast Anticancer Drug Screen. Data for the rad14 strain (AID 159);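 also: 0% = growth of vehicle-treated control cultures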; conditions: S. cerevisiae rad14 strain growth inhibition, stronger effect = higher value
Outline: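 Screen for anticancer potential: a yeast strain altered in DNA damage repair is grown with compound, and reduced growth is quantified against vehicle controls.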

[8] = NCI Yeast Anticancer Drug Screen. Data for the sgs1 mgt1 strain (AID 161);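 also: 0% = growth of cultures given vehicle only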; conditions: S. cerevisiae sgs1 mgt1 strain, stronger effect = higher value
Outline: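 Test agents were incubated with a DNA-repair-mutant yeast strain. Growth was then read and compared against vehicle-treated controls.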

[9] = NCI Yeast Anticancer Drug Screen. Data for the CLN2oe strain (AID 163);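 also: 0% = growth of vehicle-only control cultures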; conditions: S. cerevisiae CLN2oe strain, stronger effect = higher value
Outline: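 First, the altered yeast strain was treated with each compound; second, its growth was measured; finally, inhibition was derived by comparison with vehicle controls.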

[10] = NCI Yeast Anticancer Drug Screen. Data for the bub3 strain (AID 167); conditions: S. cerevisiae bub3 mutant strain, stronger effect = higher value
Outline: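 Screening used yeast with an engineered genetic alteration affecting cell cycle control. Compound-exposed cultures were compared with vehicle cultures, and reduced growth was taken as inhibition.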

[11] = NCI Yeast Anticancer Drug Screen. Data for the wt2 strain (AID 169);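 also: 0% = growth of vehicle-treated yeast cultures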; conditions: S. cerevisiae wt2 strain growth inhibition, stronger effect = higher value
Outline: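 The panel's yeast strains carry defined changes in DNA repair or cell cycle genes. Each strain is grown with compound, and growth loss is scored relative to vehicle.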

[12] = NCI Yeast Anticancer Drug Screen. Data for the mlh1 strain (AID 171);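 also: 0% = growth of vehicle-treated control cultures of the same strain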; conditions: S. cerevisiae mlh1 strain growth inhibition, stronger effect = higher value
Outline: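 Inhibition values reflect reduced yeast growth in the presence of compound, referenced to vehicle controls, using a strain chosen for its alteration in DNA repair or cell cycle control.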

[13] = NCI Yeast Anticancer Drug Screen. Data for the sgs1 strain (AID 173);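 also: 0% = growth of vehicle-only control cultures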; conditions: S. cerevisiae sgs1 mutant, stronger effect = higher value
Outline: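 Vehicle-treated cultures served as reference for growth inhibition of a yeast strain altered in DNA damage repair or cell cycle control after compound exposure.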

[14] = NCI Yeast Anticancer Drug Screen. Data for the mlh1 rad18 strain (AID 175); conditions: S. cerevisiae mlh1 rad18 strain growth inhibition, stronger effect = higher value
Outline: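 Inhibition values reflect reduced growth of mutant yeast versus vehicle-treated controls following compound exposure; the mutations affect DNA damage repair.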

[15] = NCI Yeast Anticancer Drug Screen. Data for the rad18 strain (AID 177); conditions: S. cerevisiae rad18 mutant growth inhibition, stronger effect = higher value
Outline: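 Steps: expose repair-mutant yeast to compound; measure growth; express as inhibition relative to vehicle control.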

[16] = at 5.0 µM (retest, dose inferred, filed as 0.5)
[17] = at 50.0 µM (retest, dose inferred, filed as 5.0)

## O=C1C=C(CN(CCCl)CCCl)C(=O)C=C1CN(CCCl)CCCl
[1]; at 1.2 µM
  growth inhibition: 0%
[1]; at 3.7 µM
  growth inhibition: 0%
[1]; at 11.0 µM
  growth inhibition: 4%
[1]; at 33.0 µM
  growth inhibition: 14%
[1]; at 100.0 µM
  growth inhibition: 46%
[2]; at 1.2 µM
  growth inhibition: -3%
[2]; at 3.7 µM
  growth inhibition: 0%
[2]; at 11.0 µM
  growth inhibition: 1%
[2]; at 33.0 µM
  growth inhibition: 3%
[2]; at 100.0 µM
  growth inhibition: 4%
[3]; at 1.2 µM
  growth inhibition: 1%
[3]; at 3.7 µM
  growth inhibition: -2%
[3]; at 11.0 µM
  growth inhibition: 0%
[3]; at 33.0 µM
  growth inhibition: 3%
[3]; at 100.0 µM
  growth inhibition: 13%
[4]; at 1.2 µM
  growth inhibition: -5%
[4]; at 3.7 µM
  growth inhibition: 0%
[4]; at 11.0 µM
  growth inhibition: -1%
[4]; at 33.0 µM
  growth inhibition: -1%
[4]; at 100.0 µM
  growth inhibition: 0%
[5]; at 1.2 µM
  growth inhibition: -1%
[5]; at 3.7 µM
  growth inhibition: -1%
[5]; [16]
  growth inhibition: 1%
[5]; at 11.0 µM
  growth inhibition: 0%
[5]; at 33.0 µM
  growth inhibition: 12%
[5]; [17]
  growth inhibition: 32%
[5]; at 50.0 µM
  growth inhibition: 14.8%
[5]; at 100.0 µM
  growth inhibition: 35%
[6]; at 1.2 µM
  growth inhibition: -5%
[6]; at 3.7 µM
  growth inhibition: -8%
[6]; [16]
  growth inhibition: 0%
[6]; at 11.0 µM
  growth inhibition: -3%
[6]; at 33.0 µM
  growth inhibition: 3%
[6]; [17]
  growth inhibition: 12%
[6]; at 50.0 µM
  growth inhibition: 26.1%
[6]; at 100.0 µM
  growth inhibition: 15%
[7]; at 1.2 µM
  growth inhibition: 1%
[7]; at 3.7 µM
  growth inhibition: 4%
[7]; at 11.0 µM
  growth inhibition: 9%
[7]; at 33.0 µM
  growth inhibition: 28%
[7]; at 100.0 µM
  growth inhibition: 61%
[8]; [16]
  growth inhibition: -2%
[8]; [17]
  growth inhibition: 24%
[8]; at 50.0 µM
  growth inhibition: 35.2%
[9]; at 1.2 µM
  growth inhibition: -7%
[9]; at 3.7 µM
  growth inhibition: -8%
[9]; at 11.0 µM
  growth inhibition: -11%
[9]; at 33.0 µM
  growth inhibition: -7%
[9]; at 100.0 µM
  growth inhibition: -12%
[10]; at 1.2 µM
  growth inhibition: -2%
[10]; at 3.7 µM
  growth inhibition: -6%
[10]; [16]
  growth inhibition: -1%
[10]; at 11.0 µM
  growth inhibition: -7%
[10]; at 33.0 µM
  growth inhibition: -6%
[10]; [17]
  growth inhibition: 8%
[10]; at 50.0 µM
  growth inhibition: 1.95%
[10]; at 100.0 µM
  growth inhibition: -9%
[11]; at 1.2 µM
  growth inhibition: 0%
[11]; at 3.7 µM
  growth inhibition: -3%
[11]; at 11.0 µM
  growth inhibition: -1%
[11]; at 33.0 µM
  growth inhibition: -1%
[11]; at 100.0 µM
  growth inhibition: 4%
[12]; at 1.2 µM
  growth inhibition: -1%
[12]; at 3.7 µM
  growth inhibition: -1%
[12]; at 11.0 µM
  growth inhibition: -1%
[12]; at 33.0 µM
  growth inhibition: 2%
[12]; at 100.0 µM
  growth inhibition: 6%
[13]; at 1.2 µM
  growth inhibition: 0%
[13]; at 3.7 µM
  growth inhibition: 1%
[13]; at 11.0 µM
  growth inhibition: 1%
[13]; at 33.0 µM
  growth inhibition: 12%
[13]; at 100.0 µM
  growth inhibition: 28%
[14]; [16]
  growth inhibition: 2%
[14]; [17]
  growth inhibition: 36%
[14]; at 50.0 µM
  growth inhibition: 73.6% (active)
[15]; at 1.2 µM
  growth inhibition: 4%
[15]; at 3.7 µM
  growth inhibition: 13%
[15]; at 11.0 µM
  growth inhibition: 29%
[15]; at 33.0 µM
  growth inhibition: 86% (active)
[15]; at 100.0 µM
  growth inhibition: 90% (active)

— PubChem BioAssay (NCI)
